# Source: PubChem BioAssay (National Center for Advancing Translational Sciences (NCATS))
# A selection: hits, their analogues and other compounds. The true share with any hit is near 10%.
# 3T3 cytotox: cytotoxic compounds in NIH 3T3 cells. NIH 3T3 viability, CellTiter-Glo ATP luminescence, 48-72 h. Potency, µM (highest dose often 96.7 µM), inactives show at the highest dose activity change, negative = cytotoxicity, actives largely listed as inhibitors. 4.3% of 94,000 active. AID 1345082; further: nearly all actives have a fitted effect of over 55% in size
#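 NIH 3T3 cells at 400 cells/well received 23 nL of compound by pintool and were incubated 48 or 72 h at 37 °C. Viability was read as ATP-coupled CellTiter-Glo luminescence.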
# Luciferase inh: blocks purified firefly luciferase enzyme activity; 2.5% of 76,000 active; AID 1347043; purified P. pyralis luciferase, luminescence, biochemical; Potency, µM (highest dose often 115 µM), usual class: inhibitors; further: nearly all actives have a fitted effect of over 65% in size
#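 Cell-free enzyme assay, 10nM P. pyralis luciferase, luciferin and ATP each at 10uM. Inhibition profiled over a 6-point titration, read as luminescence.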
# hNpr1 antagonist: antagonists of human natriuretic peptide receptor Npr1; AID 1347048; 1.6% of 76,000 active; HEK293 hNpr1 GloSensor cGMP, ANP-stimulated luminescence; Potency, µM (titrated, usually from 46.3 µM), inactives show at the top dose activity change, negative = inhibition, actives largely listed as inhibitors; P16066; calls by dose curve; further: nearly all actives have a fitted effect of over 60% in size
#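 Compound pre-incubated 30 min at room temperature on GloSensor-loaded HEK293 cells stably carrying hNpr1 and the pGS-40F cGMP biosensor. Stimulation uses hNppA at 0.1 nM final; luminescence is taken at baseline and 20 min post-agonist.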
# GPT2 inhibitor: inhibitors of human GPT2 alanine aminotransferase; 0.25% of 100,000 active; Recombinant GPT2, coupled pyruvate oxidase/HRP Amplex Red fluorescence; AID 1671188; Q8TD30; Potency, µM (top dose mostly 57.7 µM), for inactives: top-dose activity change, negative = inhibition, usual class: inhibitors; further: nearly all actives have a fitted effect of over 60% in size
# Target sequence (Q8TD30 whole entry, looked up): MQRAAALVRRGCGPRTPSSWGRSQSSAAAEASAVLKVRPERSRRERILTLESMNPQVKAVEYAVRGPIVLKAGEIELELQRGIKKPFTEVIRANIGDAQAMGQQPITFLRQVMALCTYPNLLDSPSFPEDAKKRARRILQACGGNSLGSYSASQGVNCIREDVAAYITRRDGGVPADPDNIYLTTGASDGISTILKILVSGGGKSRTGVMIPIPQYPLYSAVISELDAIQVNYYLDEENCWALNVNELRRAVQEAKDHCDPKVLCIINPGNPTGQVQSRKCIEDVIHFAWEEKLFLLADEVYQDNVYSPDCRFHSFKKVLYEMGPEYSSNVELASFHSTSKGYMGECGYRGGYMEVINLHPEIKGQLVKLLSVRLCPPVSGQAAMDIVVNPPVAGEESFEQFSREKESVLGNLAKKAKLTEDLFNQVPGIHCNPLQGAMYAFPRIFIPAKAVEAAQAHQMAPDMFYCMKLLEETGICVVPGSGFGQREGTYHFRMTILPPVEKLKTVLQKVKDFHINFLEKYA
#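 GPT2 10ng/uL, a-KG 250uM, L-Ala 2mM, HEPES pH7.5 + 0.0001% Tween; 30 min RT. Then Amplex mix (PO/HRP/ThPP), 30 min RT dark, fluorescence. AOA 50uM used as positive control.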
# HEK293 tox: HEK 293 cell cytotoxicity | HEK 293 viability, ATP luminescence (CellTiter-Glo), 48-72 h | 6.6% of 94,000 active | Potency, µM (top dose mostly 115 µM), inactives show at the top dose activity change, negative = cytotoxicity, usual class: inhibitors; further: nearly all actives have a fitted effect of over 60% in size
#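 Cytotoxicity was scored by loss of ATP-coupled luminescence (CellTiter-Glo) in HEK 293 cells. Compound treatment ran 48 or 72 hr at 37 degree Celsius, 5% CO2, 95% humidity.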
# An asterisk follows results filed as active; i = inactive; ? = inconclusive; nt = not tested or not shown; ! = not active in a repeat; [ ] = dose if it differs, or a comment. Unless noted, the call rests on the fitted dose curve; in most records, active means well fitted curve in the direction sought with a large enough effect; inconclusive means small, poorly fitted or top-dose-only effect, or another doubt; inactive means no such curve, though single readings can be large; an effect the other way counts as inactive or inconclusive. On the % scale 0 is the no-effect control and ±100 the full control effect; potency means the concentration at half of the fitted maximal effect.
SMILES,3T3 cytotox,Luciferase inh,hNpr1 antagonist,GPT2 inhibitor,HEK293 tox
O=[S+]1([O-])NC2(CCCN(Cc3ccccc3)C2)CNc2ccccc21 (configuration not stated),-21%,i,9%,-4%,?
CCCS(=O)(=O)N1CCC2(CC1)C(=O)N(c1cccc(F)c1)C2c1ccccc1 (configuration not stated),-27%,nt,nt,-1%,25µM*
COc1ccc(F)cc1-c1cccc(C(=O)NCCNC(=O)Nc2ccccc2)c1,35µM*,nt,nt,i,50µM*
COc1cccc(CN2CCCC(C(=O)NCc3ccccc3)CCNC(=O)CC2)c1 (configuration not stated),-1%,i,0%,i,i
CCOC(=O)C1(Cc2ccccc2Cl)CCN(C(=O)c2ccsc2)CC1,-25%,25µM*,-11%,-42%,79µM*
COc1ccc(-c2cc(N3CCC(NC(=O)CCc4cccc(OC)c4)CC3)n[nH]2)cc1,-25%,i,-21%,-20%,-26%
COc1ccc(CN2C[C@@H]3C[C@@H](C(=O)O)N(C(C)=O)c4cccc(c43)C2=O)cc1,?,nt,nt,3%[27.3 µM],?
Cc1cccc(N2CCN(C(=O)c3ccc4c(c3)C(O)CCCCCN4C)CC2)c1 (configuration not stated),?,i,-13%,i,?
CN(c1ccccc1)c1ccc2nnc(-c3cc(C(=O)Nc4ccccn4)ccn3)n2n1,?,i,3%[70.6 µM],i,56µM*
CCC1(O)CCC12CCN(C(=O)Cc1cccc(F)c1)CC2 (configuration not stated),-24%,nt,nt,-25%,-6%
Cc1ccc(CN2CCc3nc(C(=O)NCc4ccccc4)oc3CC2)o1,?,i,5%[70.6 µM],-3%[88.5 µM],-16%[172 µM]
Cc1cccc(-c2noc([C@@H]3Cc4nc[nH]c4CN3Cc3cccc(C#N)c3)n2)c1,?,i,-6%[70.6 µM],i,?
O=C(NC1CC1)c1nc(-c2ccccc2)c2ccccn12,?,i,4%[70.6 µM],i,63µM*
CC(C)(C)CNc1cc(Cl)nc2ccnn12,-11%[138 µM],i,13%[70.6 µM],i,?
Cc1nc(CN2Cc3nc(OCc4ccc(F)cc4)ccc3OCC2=O)cs1,?,i,?,-9%[88.5 µM],71µM*
COc1ccc(C(=O)NC2CCN(c3cc(-c4ccc(Cl)cc4)[nH]n3)CC2)cc1,-6%,i,-1%,i,-27%
COc1ccc(F)cc1-c1cccc(C(=O)NCCNC(=O)c2ccccc2C)c1,?,nt,nt,1%,?
CCCn1c(C)cnc1CC1CCCN(C(=O)Cc2cccc(F)c2)C1 (configuration not stated),-13%,i,-8%,i,-26%
CCN1c2cc(C(=O)Nc3cc(F)cc(F)c3)ccc2C(=O)N2CCCCCC21 (configuration not stated),?,i,0%,i,?
CC1(c2ccccc2)N(Cc2ccccc2)C(=O)OC12CCN(C(=O)c1cccc(O)c1)CC2 (configuration not stated),?,i,-5%,3%,79µM*
O=C(c1cccc(Cl)c1)N1CCC2(C1)C(=O)N(CCc1ccccc1)c1ccccc12 (configuration not stated),40µM*!,i,?,?,28µM*
CC(C)n1nc(OC(C)(C)C(=O)Nc2cccnc2)c2cc(CN3CCOCC3)ccc21,28µM*,i,5%[70.6 µM],i,-26%[172 µM]
COc1ccc(-c2cnc(NC(=O)Cc3ccccc3)c3c2CCO3)cn1,?,i,-4%[70.6 µM],i,-24%[172 µM]
COc1ccccc1-c1ccc(CN2CCN(c3cc(Cl)ncn3)C(=O)C2)cc1,?,i,-11%[70.6 µM],i,45µM*
COCCNc1nccc(C2(c3ccccc3Cl)CCNCC2)n1,-20%,i,2%,-5%[11.5 µM],?
O=C(NCCCc1ccccc1)c1nc2sccn2c1-c1cccc(C(F)(F)F)c1,?,nt,nt,-10%[88.5 µM],50µM*
